Compound activity (PubChem)
This is a sample that favours compounds with a hit; in the whole collection about 0.82% have one here.
Rv3671c inh: Rv3671c (M. tuberculosis) protease inhibition; P9WHR9; inhibition, % at 5.96 µM; hit rate 0.048% among 320,000; in the data active = inhibition above about 38%;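 note: extracellular domain of Rv3671c used as enzyme; 0% = enzyme with DMSO and 100% = no enzyme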
Target sequence (P9WHR9 whole entry, looked up, the tested form may be a part): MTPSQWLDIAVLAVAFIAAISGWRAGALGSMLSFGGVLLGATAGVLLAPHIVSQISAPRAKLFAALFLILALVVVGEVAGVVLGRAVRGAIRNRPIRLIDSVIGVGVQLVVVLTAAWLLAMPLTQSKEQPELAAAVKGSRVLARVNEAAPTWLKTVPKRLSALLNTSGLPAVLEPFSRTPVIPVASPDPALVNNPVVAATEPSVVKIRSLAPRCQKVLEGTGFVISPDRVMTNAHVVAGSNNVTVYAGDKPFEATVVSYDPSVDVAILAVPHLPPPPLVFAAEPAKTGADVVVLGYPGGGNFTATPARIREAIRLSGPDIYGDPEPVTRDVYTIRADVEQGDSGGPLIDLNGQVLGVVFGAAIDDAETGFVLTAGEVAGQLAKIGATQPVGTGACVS
Mtb UGM inh: Mtb UDP-galactopyranose mutase inhibition; inhibition, % at 10 µM; purified UGM, fluorescence polarization probe displacement; hit rate 0.06% among 320,000; AID 504406; P9WIQ1; in the data active = inhibition above about 10%, passing the limit was not always enough
FadD28 FP inh: M. tuberculosis FadD28 bisubstrate binding inhibition. FadD28 bisubstrate probe binding, fluorescence polarization. AID 588549. hit rate 0.22% among 360,000. inhibition, % at 12.5 µM; in the data active = inhibition above about 8.5%, passing the limit was not always enough
Y pestis TopoI: Y. pestis Topo-I inhibition via cleavage products; hit rate 0.064% among 360,000; activity, % at 10 µM; Y. pestis Topo-I cleavage product accumulation, plate reader; AID 504884; in the data active = activity above about 50%, passing the limit was not always enough
Mtb BioA inh: BioA (M. tuberculosis) enzyme inhibition | purified M. tuberculosis BioA enzyme, plate reader | inhibition, % at 9.99 µM | hit rate 0.096% among 360,000; in the data active = inhibition above about 40%
RecA intein inh: blocks M. tuberculosis RecA intein splicing | inhibition, % (test concentration not listed) | hit rate 0.75% among 290,000 | cell-free RecA intein splicing, fluorescence | AID 2221 | P9WHJ3; in the data active = inhibition above about 30%;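 note: 0% = vehicle wells and 100% = reference inhibitor control wells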
Active calls of the source: *; i = inactive; nt = not tested or not shown.

SMILES	Rv3671c inh	Mtb UGM inh	FadD28 FP inh	Y pestis TopoI	Mtb BioA inh	RecA intein inh
COc1ccc(S(=O)(=O)Nc2ccc3c(c2)C(=O)N([C@@H](C)CO)C[C@H](C)[C@H](CN(C)C(=O)Nc2ccc(C(F)(F)F)cc2)OCCCC[C@@H](C)O3)cc1	nt	nt	nt	nt	-1	nt
Cc1nnc(N/N=C/c2c(Cl)cccc2Cl)n1N	-13	4	-1	-11	nt	6
COc1ccc(C(C#N)=Cc2ccc(OC)c(OC)c2)cc1	nt	nt	-3	34	2	nt
COc1ccc(NC(=O)N(C)C[C@@H]2Oc3ccc(NC(=O)Nc4ccc(C(F)(F)F)cc4)cc3C(=O)N([C@@H](C)CO)C[C@@H]2C)cc1	nt	nt	nt	nt	-6	nt
COc1cccc(/C=N/n2c(C3CCCCC3)n[nH]c2=S)c1OC	1	0	0	31	nt	-2
CO[C@H]1CN(C)C(=O)c2cc(NC(=O)c3ccccc3)ccc2OC[C@@H](C)N(CC2CC2)C[C@@H]1C	nt	nt	nt	nt	-2	nt
CCOC(=O)N1CCN(C(=O)c2ccc3c(c2)N(Cc2ccccc2)CCS3)CC1	7	-1	3	9	0	6
O=C(c1cccs1)n1nc(-c2ccco2)nc1SCc1ccccc1	-6	1	nt	nt	nt	2
Nc1c(C(=O)NC2CC2)sc2nc3c(c(-c4ccco4)c12)CC/C3=C/c1ccco1	11	-2	18*	-32	nt	nt
Cc1cccc(NC(=S)NNC(=O)c2csc3c2CCC(C)C3)c1 (centres undefined)	3	nt	14*	2	0	9
N#Cc1c(-c2ccccc2)c(-c2ccccc2)nn(CC(=O)NNC(=O)Nc2ccc(Cl)c(Cl)c2)c1=O	-256	4	17*	6	-1	11
CC(C)Cn1c([N+](=O)[O-])nc2c1c(=O)[nH]c(=O)n2C	1	1	-1	-3	-1	16
O=C(CSc1ncnc2c1nnn2Cc1ccc(F)cc1)NCC1CCCO1 (centres undefined)	11	0	0	25	2	39*
C[C@@H](NC(=O)C[C@H]1C=C[C@H](NC(=O)Nc2ccc3c(c2)OCO3)[C@H](CO)O1)c1ccccc1	nt	nt	nt	nt	0	nt
CN(Cc1c(F)cccc1Cl)C(=O)c1ccc(COc2ccccc2)cc1	-7	-5	-2	55*	-1	18
N#CC1=C(N)Oc2n[nH]c(-c3cccs3)c2C1c1ccoc1 (centres undefined)	-8	1	2	-6	-1	85*
COc1ccc(C(=O)N(c2ccc(OC)cc2)S(=O)(=O)c2cccs2)cc1	0	-1	-2	14	nt	2
Oc1ccc(Nc2nc(-c3ccc(O)cc3)cs2)cc1	12	3	0	-23	nt	34*
Cc1ccc(NC2=C(Cl)C(=O)OC2OC(=O)c2ccco2)cc1 (centres undefined)	-7	-2	-4	5	3	0
Clc1ccc(COn2c(-c3ccccc3)nc3ccccc32)cc1	-19	1	-6	59*	-1	8
Cc1cc(=O)oc2c3c(cc(OCC(=O)NCCCn4ccnc4)c12)OC(C)(C)CC3	2	2	-1	1	20	8
CSc1ccccc1NC(=O)COC(=O)c1ccccc1Cc1ccccc1	-12	0	0	62*	nt	2
O=C(c1ccccc1)c1c[nH]c(C(=O)C(Cl)(Cl)Cl)c1	-7	-2	-1	12	nt	46*
Cc1onc(-c2c(Cl)cccc2Cl)c1C(=O)NC1CCCCC1	-6	1	-2	4	-2	5
COCC(=O)N1C[C@H](C)[C@@H](OC)CN(C)C(=O)c2ccc(NC(=O)c3cc(C)on3)cc2OC[C@H]1C	nt	nt	nt	nt	2	nt
SMILES	Rv3671c inh	Mtb UGM inh	FadD28 FP inh	Y pestis TopoI	Mtb BioA inh	RecA intein inh
O=C(Nc1cc([N+](=O)[O-])ccc1N1CCOCC1)c1cccs1	5	1	1	-4	-2	-1
COc1ccc(CN(C)C[C@H]2Oc3ccc(NC(=O)Nc4ccc5c(c4)OCO5)cc3C(=O)N([C@@H](C)CO)C[C@H]2C)cc1	nt	nt	nt	nt	4	nt
Cc1ccc(C2c3c(oc4ccc(Cl)cc4c3=O)C(=O)N2CCCN2CCOCC2)o1 (centres undefined)	1	2	nt	nt	nt	36*
CCOC(=O)/C(C#N)=C1\CC2CCC1(C)C2(C)C (centres undefined)	1	13*	-2	-4	nt	-1
COc1ccc(C(=O)c2ccsc2N)cc1	-8	-1	8.6*	-4	nt	0
CC(=O)Nc1ccc2c(c1)C(=O)N(C)[C@@H]1CC[C@@H](CC(=O)Nc3cn(C)nc3C)O[C@H]1CO2	nt	nt	nt	nt	1	nt
C/C(=N/Nc1ccc(C(=O)O)cc1)c1ccc2c(c1)Nc1ccccc1S2	nt	nt	20*	-14	nt	nt
O=C(C[C@@H]1CC[C@@H](NS(=O)(=O)c2ccc(F)cc2)[C@H](CO)O1)N1CCc2ccccc2C1	nt	nt	nt	nt	-1	nt
O=C(O)c1ccccc1NS(=O)(=O)c1ccc(N/N=C/c2ccc(O)c(O)c2)c([N+](=O)[O-])c1	nt	nt	53*	-6	6	nt
C[C@@H]1CN([C@H](C)CO)C(=O)Cc2cc(NS(C)(=O)=O)ccc2O[C@H]1CN(C)Cc1ccc(-c2ccccc2)cc1	nt	nt	nt	nt	3	nt
N#Cc1c(C#N)c(-c2ccccc2)n(-c2ccc(C(=O)O)cc2)c1N	-4	-2	12*	0	1	-2
NC(=O)c1ccccc1NCC(=O)c1ccc(Cl)cc1	4	-2	0	57*	nt	-1
C[C@@H]1CCCCO[C@H](CN(C)C(=O)c2ccccc2)[C@@H](C)CN([C@H](C)CO)C(=O)c2cc(NC(=O)Nc3ccc(F)cc3)ccc2O1	nt	nt	nt	nt	-2	nt
CN(c1ccccc1)S(=O)(=O)c1ccc(NC(=O)CC(=O)c2ccccc2)cc1	nt	nt	25*	3	nt	nt
CC1=NN(c2ccc([N+](=O)[O-])cc2)C(=O)C1	nt	nt	14*	-10	1	nt
COc1cc(OC)c2c(O)c3c(c(-c4c5c(c(O)c6c(OC)cc(OC)cc46)CO[C@@H](C)[C@H]5O)c2c1)[C@H](O)[C@H](C)OC3	9	0	10*	-10	-4	3
CNC[C@@H]1Oc2ccc(NS(=O)(=O)c3ccc(C)cc3)cc2C(=O)N([C@H](C)CO)C[C@@H]1C	nt	nt	nt	nt	-3	nt
O=C(NC(NC1CCS(=O)(=O)C1)C(=O)c1cccs1)c1ccccc1 (centres undefined)	-4	-1	nt	nt	nt	0
COc1ccc(C2CC(c3ccccc3)=NN2C(=O)COC(=O)c2cccc(S(=O)(=O)N3CCOCC3)c2)cc1 (centres undefined)	-11	1	-1	60*	nt	3
CS/C(=C\[N+](=O)[O-])Nc1ccc(OC(F)(F)F)cc1	-20	1	-4	-6	-1	57*
CCN(CC)c1ccc2cc(S(=O)(=O)c3ccc(C)cc3)c(=O)oc2c1	-7	30*	-3	19	nt	-73
O=C(C[C@H]1C[C@H]2c3cc(NC(=O)Nc4ccccc4)ccc3O[C@H]2[C@H](CO)O1)NCCN1CCCCC1	nt	nt	nt	nt	1	nt
N#CC1=C(N)N(c2ccccc2)C(c2ccco2)C1(C#N)C#N (centres undefined)	6	1	15*	-7	2	8
Nc1ccc2ccc3cccc[n+]3c2c1	-16	63*	0	-3	-202	i
O=C(C[C@H]1CC[C@H](NC(=O)Cc2cccnc2)[C@@H](CO)O1)NCc1ccc2c(c1)OCO2	nt	nt	nt	nt	3	nt
